In the library only some 3.2% were active in any assay of this set; here they are far more common.
Rtt109 Vps75: inhibitors of Candida albicans Rtt109/Vps75 histone acetyltransferase; Q5AAJ8; purified Rtt109/Vps75, ThioGlo CoA-SH fluorescence, 4 h; inhibition, % at 34.9 µM; 330,000 compounds, 0.16% hits; AID 540336;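 active = inhibition of at least 50% in every replicate; inconclusive = best replicate reaches 50% inhibition but some replicates fall short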
dFosB act: mouse delta FosB homodimer activation | purified delta FosB, TAMRA-CDK5 oligo fluorescence polarization; percent of positive-control signal above neutral wells | activation, % at 25 µM | 340,000 compounds, 0.99% hits | AID 493131;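 active = mean activation above about 17%, with every replicate also reaching it, limit read from the data, passing the limit was not always enough; inconclusive = only one of the two conditions met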
esBAF inh: inhibitors of esBAF chromatin remodeling in mouse ES cells | Bmi1-luciferase knock-in reporter, 24 h; 100% = twice the neutral-well signal | reporter increase, % at 12.5 µM | 350,000 compounds, 2% hits | AID 602393; in the data active = activation above about 40%; inconclusive = no clear call, values can overlap the other calls;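 note: 0% = median of the plate's neutral control wells and 100% = double that signal; a rise in the Bmi1 reporter signal indicates esBAF inhibition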
SMARCA2 activ: increases SMARCA2 function in MMTV reporter cells; AID 652017; activation, % at 9.1 µM; MG213 cells, MMTV-luciferase reporter, dexamethasone, overnight; 370,000 compounds, 1% hits; in the data active = activation above about 7.8%;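 note: 0% = vehicle wells and 100% = reference activator wells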
DYRK1A inh: blocks rat Dyrk1A kinase activity; inhibition, % at 12.5 µM; Q63470; ADP-Glo luminescence, NFATc1 peptide; 310,000 compounds, 0.43% hits; in the data active = inhibition above about 50%;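 note: plate controls were vehicle with enzyme for no effect and no enzyme for full effect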
CDK5 inh: CDK5/p35 (human) kinase inhibition | 330,000 compounds, 0.01% hits | inhibition, % at 10 µM | Recombinant CDK5/p35, ADP-Glo luminescence, 60 min;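 active = highest replicate inhibition of at least 50% and at least 75% of replicates reaching 50%; inconclusive = only one of the two criteria met; inactive = both criteria failed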;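 note: plate controls were DMSO neutral control for no effect and GW8510 at 10 µM for full effect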
Target sequence (Q00535 whole entry, looked up): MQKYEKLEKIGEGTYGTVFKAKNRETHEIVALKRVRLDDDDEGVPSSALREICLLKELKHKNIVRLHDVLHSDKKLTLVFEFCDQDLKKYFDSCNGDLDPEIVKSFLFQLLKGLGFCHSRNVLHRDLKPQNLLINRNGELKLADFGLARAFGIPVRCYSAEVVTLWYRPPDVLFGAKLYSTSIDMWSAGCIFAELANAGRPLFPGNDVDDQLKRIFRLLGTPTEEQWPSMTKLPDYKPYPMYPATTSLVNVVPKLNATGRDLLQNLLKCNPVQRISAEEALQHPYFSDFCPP
Target sequence (Q15078 whole entry, looked up): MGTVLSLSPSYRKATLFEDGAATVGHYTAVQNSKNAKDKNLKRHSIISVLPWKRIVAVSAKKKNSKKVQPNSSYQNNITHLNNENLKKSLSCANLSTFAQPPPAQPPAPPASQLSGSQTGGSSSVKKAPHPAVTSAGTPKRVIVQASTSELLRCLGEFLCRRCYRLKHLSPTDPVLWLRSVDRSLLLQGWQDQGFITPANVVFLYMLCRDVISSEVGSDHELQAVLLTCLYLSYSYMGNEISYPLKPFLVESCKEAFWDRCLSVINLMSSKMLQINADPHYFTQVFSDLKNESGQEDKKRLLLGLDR
An asterisk follows results filed as active.

`CCN(CC)c1ccc(C(=S)N2CCN(c3ccccc3)CC2)cc1` gave Rtt109 Vps75 53*, dFosB act -7, esBAF inh -3, SMARCA2 activ 3, DYRK1A inh -1 and CDK5 inh 0.
Screening O=C(Nc1cccc(Cl)c1)OCCOC(=O)Nc1cccc(Cl)c1 returned Rtt109 Vps75 -18, dFosB act -3, esBAF inh -2, SMARCA2 activ 0 and CDK5 inh 1.
For C[C@H](CO)N1C[C@H](C)[C@@H](CN(C)C(=O)Nc2ccc3c(c2)OCO3)Oc2ncc(C#CC3(O)CCCC3)cc2C1=O the results were esBAF inh 60*.
Screening O=C1c2ccccc2NC(c2ccc(-c3cccc(F)c3)o2)N1O (stereo unspecified) returned Rtt109 Vps75 -10, dFosB act -7, esBAF inh 84*, SMARCA2 activ 6, DYRK1A inh -8 and CDK5 inh 0.
`CCc1cnc(N2[C@H](C#N)[C@@H](c3ccc(-c4cccc(F)c4)cc3)[C@H]2CO)s1` gave esBAF inh -8.
`CCN1CCN(c2ccc(NC(=O)c3cccc(N4CCCC4=O)c3)cc2)CC1` gave Rtt109 Vps75 -1, dFosB act 4, esBAF inh 60*, SMARCA2 activ 5, DYRK1A inh -2 and CDK5 inh -1.
C[C@@H]1CN([C@@H](C)CO)S(=O)(=O)c2ccc(C3=CCCCC3)cc2O[C@@H]1CN(C)Cc1cccnc1 was read as esBAF inh -4.
COc1ccc(C=C(C(=O)O)c2ccc(OC)cc2)cc1 was read as Rtt109 Vps75 -14, dFosB act 4, esBAF inh 52*, SMARCA2 activ 6, DYRK1A inh 4 and CDK5 inh 1.
`CCN1CCC2(CCN(C(=O)c3cc(COc4cc(C)ccc4C)on3)C2)C1` (stereo unspecified) gave Rtt109 Vps75 6, dFosB act 9, esBAF inh 5, SMARCA2 activ 2, DYRK1A inh 6 and CDK5 inh 0.
CCOc1ccc(/C(O)=C2/C(=O)C(=O)N(CCCn3ccnc3)C2c2cccs2)cc1Cl (stereo unspecified) was read as Rtt109 Vps75 8, dFosB act -10, esBAF inh 56*, SMARCA2 activ -1, DYRK1A inh -5 and CDK5 inh 1.
COc1ccccc1OCC(=O)N/N=C1\CCc2ccccc21 was read as Rtt109 Vps75 5, dFosB act -3, esBAF inh 46*, SMARCA2 activ 0, DYRK1A inh -1 and CDK5 inh -1.
Screening CCCOc1ccc(/C(O)=C2/C(=O)C(=O)N(CCCn3ccnc3)C2c2cccs2)cc1 (stereo unspecified) returned Rtt109 Vps75 1, dFosB act 1, SMARCA2 activ 1, DYRK1A inh -1 and CDK5 inh 0.
`COc1cc(C(=O)Nc2ccc(NC(=O)c3ccco3)nc2)cc(OC)c1OC` gave Rtt109 Vps75 5, dFosB act -14, esBAF inh -5, SMARCA2 activ -4, DYRK1A inh -1 and CDK5 inh -2.
`O=C(CSc1ccccc1)N/N=C/c1ccccc1O` gave Rtt109 Vps75 4, dFosB act 1, SMARCA2 activ -3, DYRK1A inh -1 and CDK5 inh 1.
`CCCn1nc2cc(C(=O)NCCc3cccs3)ccc2c1OCC` gave Rtt109 Vps75 -10, dFosB act -4, esBAF inh 72*, SMARCA2 activ 4, DYRK1A inh 3 and CDK5 inh 1.
Cc1ncc(C(O)c2ccc(N(C)C)cc2)n1Cc1ccccc1 (stereo unspecified) was read as esBAF inh 1 and SMARCA2 activ -4.
For O=S(=O)(Nc1ccc(-c2nnc(SCc3ccc(Cl)cc3)o2)cc1)c1ccccc1 the results were Rtt109 Vps75 57*, dFosB act 2, SMARCA2 activ -2, DYRK1A inh -5 and CDK5 inh -1.
Screening COc1ccc(NC(=O)Cn2c(=O)n(CC(=O)NCc3ccco3)c(=O)c3ccccc32)cc1OC returned Rtt109 Vps75 -1, dFosB act 11, esBAF inh -2, SMARCA2 activ 3, DYRK1A inh -4 and CDK5 inh -1.
Screening CCNC(=O)NC(=O)CSc1nnc(-c2c[nH]c3ccccc23)o1 returned Rtt109 Vps75 51*, dFosB act -2, esBAF inh -8, SMARCA2 activ 0, DYRK1A inh -2 and CDK5 inh 0.
For Nc1ccc(-n2nc3ccccc3n2)cc1 the results were Rtt109 Vps75 -3, dFosB act 0, SMARCA2 activ -6, DYRK1A inh 0 and CDK5 inh -2.
Screening COc1ccccc1-c1cc(C(=O)NC(C)C)no1 returned Rtt109 Vps75 14, dFosB act -16, esBAF inh 52*, SMARCA2 activ 7, DYRK1A inh 4 and CDK5 inh 0.
Cc1noc(C)c1NC(=O)N(C)C[C@H]1Oc2ccc(NC(=O)NC(C)C)cc2CC(=O)N([C@H](C)CO)C[C@H]1C was read as esBAF inh 1.
`COc1ccc(-n2nc(C(=O)NCC(=O)Nc3ccccn3)c3ccccc3c2=O)cc1Cl` gave Rtt109 Vps75 -45, dFosB act 67*, esBAF inh -4, SMARCA2 activ -2, DYRK1A inh 1 and CDK5 inh 1.
`COCCCOc1ccnc(CS(=O)c2nc3ccccc3[nH]2)c1C` (stereo unspecified) gave Rtt109 Vps75 -10, dFosB act -2, esBAF inh 25, SMARCA2 activ -2, DYRK1A inh 12 and CDK5 inh -4.
Screening O=[N+]([O-])c1ccc(-c2cn3c(n2)SCC3)cc1 returned esBAF inh 60* and SMARCA2 activ -3.
Cc1ccc(NC(=O)NCCN2C(=O)C3C4C=CC(C4)C3C2=O)cc1 (stereo unspecified) was read as Rtt109 Vps75 0, dFosB act 7, esBAF inh 20, SMARCA2 activ 3, DYRK1A inh 6 and CDK5 inh 1.
`C[C@@H](NC(=O)C[C@@H]1CC[C@@H](NC(=O)C2CCC2)[C@@H](CO)O1)c1ccccc1` gave esBAF inh -4.
`Cc1cc(C(=O)COC(=O)Cc2c(F)cccc2Cl)c(C)n1C` gave esBAF inh 78* and SMARCA2 activ 5.
For O=C(Nc1cccc(-c2ccc(N3CCCCC3)nn2)c1)c1ccc(Br)o1 the results were Rtt109 Vps75 14, dFosB act -4, esBAF inh -8, SMARCA2 activ 7.9*, DYRK1A inh -4 and CDK5 inh 1.
CN(C)Cc1cn(CC[C@H]2CC[C@@H](NC(=O)Nc3ccccc3F)[C@@H](CO)O2)nn1 was read as esBAF inh -2.
